{"source": "PubChem BioAssay (Tox21)", "note": "Results filed as inconclusive are left out. Calls of active or inactive are those of the source. Calls follow the shape of the dose curve; as a rule, active = well fitted inhibition curve with a large enough effect in the signal ratio in the repeat runs, with a control signal flat; inconclusive = weak or mixed curves, or effect the other way; inactive = flat fitted curve, though single readings scatter; the % refers to the signal ratio. % is scaled to controls: 0 for no effect and ±100 for the full control effect."}
{"target": "D(2) dopamine receptor (Homo sapiens) (UniProt P14416)", "sequence (P14416 whole entry, looked up)": "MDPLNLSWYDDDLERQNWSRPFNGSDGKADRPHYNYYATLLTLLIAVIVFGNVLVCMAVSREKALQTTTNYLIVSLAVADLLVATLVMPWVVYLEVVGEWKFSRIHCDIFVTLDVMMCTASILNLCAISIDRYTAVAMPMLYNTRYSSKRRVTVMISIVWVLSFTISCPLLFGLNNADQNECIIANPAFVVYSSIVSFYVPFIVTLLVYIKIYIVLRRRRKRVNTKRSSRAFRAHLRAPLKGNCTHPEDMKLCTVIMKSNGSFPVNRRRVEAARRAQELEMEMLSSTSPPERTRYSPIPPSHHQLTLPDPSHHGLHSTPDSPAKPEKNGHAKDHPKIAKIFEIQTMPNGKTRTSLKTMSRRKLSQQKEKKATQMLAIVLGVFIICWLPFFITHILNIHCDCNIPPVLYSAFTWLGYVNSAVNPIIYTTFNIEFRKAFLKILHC", "experiment": "Dopamine D2 receptor (DRD2) small molecule antagonists, cell-based qHTS assay (AID 1963595)", "settings": "HEK293-DRD2 cAMP HTRF antagonist mode; series mostly up to 92.4 µM; activity change, negative = inhibition: at the top concentration", "summary_of_the_method": "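Antagonist mode in DRD2-HEK293 cells: after compound addition with 0.1 mM Ro20-1724, cells received quinpirole (12 nM) and NKH477 (200 nM) for 30 min at room temperature; HTRF cAMP read after 1 h detection.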"}
{"smiles": "CC(=O)OC(c1ccccc1)C(Cl)(Cl)Cl", "note": "(centres undefined)", "activity change, negative = inhibition": "1.73% (inactive)"}
{"smiles": "CC(C)C(Nc1ccc(C(F)(F)F)cc1Cl)C(=O)OC(C#N)c1cccc(Oc2ccccc2)c1", "note": "(centres undefined)", "activity change, negative = inhibition": "-3.21% (inactive)"}
{"smiles": "C[CH2][Hg][N]1C(=O)C2C(C1=O)C1(Cl)C(Cl)=C(Cl)C2(Cl)C1(Cl)Cl", "note": "(centres undefined)", "activity change, negative = inhibition": "2.84% [at 18.9 µM] (inactive)"}
{"smiles": "CC(=O)[O-].CC(=O)[O-].O.O.[Cd+2]", "activity change, negative = inhibition": "-1.6% (inactive)"}
{"smiles": "NC(=O)CI", "activity change, negative = inhibition": "-1.08% (inactive)"}
{"smiles": "CCN(CC)c1nc(C)cc(OP(=S)(OC)OC)n1", "activity change, negative = inhibition": "-2.97% (inactive)"}
{"smiles": "COC(=O)C(C)N(C(=O)Cc1ccccc1)c1c(C)cccc1C", "note": "(centres undefined)", "activity change, negative = inhibition": "0.0142% (inactive)"}
{"smiles": "CCCSP(=O)(OCC)SCCC", "activity change, negative = inhibition": "2.74% (inactive)"}
{"smiles": "OCCBr", "activity change, negative = inhibition": "-5.04% (inactive)"}
